# Measured values taken from PubChem BioAssay AID1159580 (chemical genetic matrix, 2015).
# Values joined by “and” are separate entries in the source; they are usually repeats but may differ in a detail not shown here. Identical values can stand only once. About 2,000 (36%) of roughly 5,500 compounds were called active. Inconclusive results (about 18%) are left out. Cut-off read from the data, not from the text of the source: active = normalized growth mostly below about 0.91 (no sharp cut-off); inconclusive = no clear call, values can overlap the other calls; inactive = mostly above about 0.92. The list shows a part of the results.
# Experiment: chemical genetic growth profiling, strain panel (AID 1159580);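 note: tested at 20 µM; growth read once vehicle control cultures reached saturation at 30 °C; 1 = growth at the plate median or of vehicle wells; lower values mean less growth of the strain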
# Settings: growth OD
# [1] = S. cerevisiae deletion strains, locus YAL013W, strain DEP1, stronger effect = lower value
# [2] = S. cerevisiae deletion strains, locus YBR229C, strain ROT2, stronger effect = lower value
# [3] = S. cerevisiae deletion strains, locus YCL061C, strain MRC1, stronger effect = lower value
# [4] = S. cerevisiae deletion strains, locus YDL101C, strain DUN1, stronger effect = lower value
# [5] = S. cerevisiae deletion strains, locus YDR150W, strain NUM1, stronger effect = lower value
# [6] = S. cerevisiae deletion strains, locus YEL061C, strain CIN8, stronger effect = lower value
# [7] = S. cerevisiae deletion strains, locus YGR078C, strain PAC10, stronger effect = lower value
# [8] = S. cerevisiae deletion strains, locus YHR030C, strain SLT2, stronger effect = lower value
# [9] = S. cerevisiae deletion strains, locus YHR087W, strain rtc3, stronger effect = lower value
# [10] = S. cerevisiae deletion strains, locus YJR043C, strain POL32, stronger effect = lower value
# [11] = S. cerevisiae deletion strains, locus YJR075W, strain HOC1, stronger effect = lower value
# [12] = S. cerevisiae deletion strains, locus YLR039C, strain RIC1, stronger effect = lower value
# [13] = S. cerevisiae deletion strains, locus YLR058C, strain SHM2 (second series), stronger effect = lower value
# [14] = S. cerevisiae deletion strains, locus YLR085C, strain ARP6, stronger effect = lower value
# [15] = S. cerevisiae deletion strains, locus YLR262C, strain YPT6, stronger effect = lower value
# [16] = S. cerevisiae deletion strains, locus YML094W, strain GIM5, stronger effect = lower value
# [17] = S. cerevisiae deletion strains, locus YMR219W, strain ESC1, stronger effect = lower value
# [18] = S. cerevisiae deletion strains, locus YMR263W, strain SAP30, stronger effect = lower value
# [19] = S. cerevisiae deletion strains, locus YMR307W, strain GAS1, stronger effect = lower value
# [20] = S. cerevisiae deletion strains, locus YNL153C, strain GIM3, stronger effect = lower value
# [21] = S. cerevisiae deletion strains, locus YNL298W, strain CLA4 (second series), stronger effect = lower value
# [22] = S. cerevisiae deletion strains, locus YNL322C, strain KRE1, stronger effect = lower value
# [23] = S. cerevisiae deletion strains, locus YNR030W, strain Alg12, stronger effect = lower value
# [24] = S. cerevisiae deletion strains, locus YOL006C, strain TOP1, stronger effect = lower value
# [25] = S. cerevisiae deletion strains, locus YPL055C, strain LGE1, stronger effect = lower value
# [26] = S. cerevisiae deletion strains, locus YPL241C, strain CIN2, stronger effect = lower value
# [27] = S. cerevisiae deletion strains, locus YPR135W, strain CTF4, stronger effect = lower value
smiles,measurement,setting,value
CCOC(=O)CSC(=S)NCc1ccc(C)cc1,normalized growth,[1],0.822 (active)
same,normalized growth,"S. cerevisiae deletion strains, locus YAR019C, strain CDC15, stronger effect = lower value",0.956 (inactive)
same,normalized growth,"S. cerevisiae deletion strains, locus YBL105C, strain PKC1, stronger effect = lower value",0.958 (inactive)
same,normalized growth,"S. cerevisiae deletion strains, locus YBR135W, strain CKS1, stronger effect = lower value",0.937 (inactive)
same,normalized growth,"S. cerevisiae deletion strains, locus YBR136W, strain MEC1, stronger effect = lower value",0.955 (inactive)
same,normalized growth,"S. cerevisiae deletion strains, locus YBR160W, strain CDC28, stronger effect = lower value",0.951 (inactive)
same,normalized growth,[2],0.866 (active)
same,normalized growth,[3],0.907 (active)
same,normalized growth,"S. cerevisiae deletion strains, locus YDL017W, strain CDC7, stronger effect = lower value",0.959 (inactive)
same,normalized growth,"S. cerevisiae deletion strains, locus YDL028C, strain MPS1, stronger effect = lower value",0.947 (inactive)
same,normalized growth,[4],0.947 (inactive) and 0.839 (active)
same,normalized growth,"S. cerevisiae deletion strains, locus YDL108W, strain KIN28, stronger effect = lower value",0.956 (inactive)
same,normalized growth,"S. cerevisiae deletion strains, locus YDL132W, strain cdc53, stronger effect = lower value",0.928 (inactive)
same,normalized growth,"S. cerevisiae deletion strains, locus YDL134C, strain PPH21, stronger effect = lower value",0.0516 (active)
same,normalized growth,"S. cerevisiae deletion strains, locus YDL214C, strain PRR2, stronger effect = lower value",0.95 (inactive)
same,normalized growth,"S. cerevisiae deletion strains, locus YDR052C, strain DBF4, stronger effect = lower value",0.972 (inactive)
same,normalized growth,"S. cerevisiae deletion strains, locus YDR054C, strain cdc34, stronger effect = lower value",0.93 (inactive)
same,normalized growth,[5],0.787 (active)
same,normalized growth,"S. cerevisiae deletion strains, locus YDR226W, strain ADK1, stronger effect = lower value",0.946 (inactive)
same,normalized growth,"S. cerevisiae deletion strains, locus YDR477W, strain SNF1, stronger effect = lower value",0.949 (inactive)
same,normalized growth,[6],0.216 (active)
same,normalized growth,"S. cerevisiae deletion strains, locus YER123W, strain YCK3, stronger effect = lower value",0.933 (inactive)
same,normalized growth,"S. cerevisiae deletion strains, locus YER133W, strain GLC7, stronger effect = lower value",0.953 (inactive)
same,normalized growth,"S. cerevisiae deletion strains, locus YFL009W, strain cdc4, stronger effect = lower value",0.944 (inactive)
same,normalized growth,"S. cerevisiae deletion strains, locus YFL029C, strain CAK1, stronger effect = lower value",0.958 (inactive)
same,normalized growth,"S. cerevisiae deletion strains, locus YFR003C, strain YPI1, stronger effect = lower value",0.957 (inactive)
same,normalized growth,"S. cerevisiae deletion strains, locus YFR019W, strain FAB1, stronger effect = lower value",0.957 (inactive)
same,normalized growth,"S. cerevisiae deletion strains, locus YFR028C, strain CDC14, stronger effect = lower value",0.947 (inactive)
same,normalized growth,"S. cerevisiae deletion strains, locus YGR040W, strain KSS1, stronger effect = lower value",0.946 (inactive)
same,normalized growth,"S. cerevisiae deletion strains, locus YGR052W, strain FMP48, stronger effect = lower value",1.01 (inactive)
same,normalized growth,[7],0.766 (active)
same,normalized growth,"S. cerevisiae deletion strains, locus YGR092W, strain DBF2, stronger effect = lower value",0.937 (inactive)
same,normalized growth,[8],0.0833 (active) and 0.84 (active)
same,normalized growth,"S. cerevisiae deletion strains, locus YHR079C, strain IRE1, stronger effect = lower value",0.93 (inactive)
same,normalized growth,"S. cerevisiae deletion strains, locus YHR082C, strain KSP1, stronger effect = lower value",0.964 (inactive)
same,normalized growth,[9],0.86 (active)
same,normalized growth,"S. cerevisiae deletion strains, locus YHR205W, strain SCH9, stronger effect = lower value",0.872 (inactive)
same,normalized growth,"S. cerevisiae deletion strains, locus YIL147C, strain SLN1, stronger effect = lower value",0.951 (inactive)
same,normalized growth,"S. cerevisiae deletion strains, locus YJL095W, strain BCK1, stronger effect = lower value",0.879 (inactive)
same,normalized growth,"S. cerevisiae deletion strains, locus YJL128C, strain PBS2, stronger effect = lower value",0.954 (inactive)
same,normalized growth,"S. cerevisiae deletion strains, locus YJL157C, strain FAR1, stronger effect = lower value",0.963 (inactive)
same,normalized growth,"S. cerevisiae deletion strains, locus YJL187C, strain SWE1, stronger effect = lower value",0.958 (inactive)
same,normalized growth,"S. cerevisiae deletion strains, locus YJR016C, strain ILV3, stronger effect = lower value",0.954 (inactive)
same,normalized growth,[10],0.812 (active)
same,normalized growth,"S. cerevisiae deletion strains, locus YJR066W, strain TOR1 (second series), stronger effect = lower value",0.989 (inactive)
same,normalized growth,"S. cerevisiae deletion strains, locus YJR066W, strain TOR1, stronger effect = lower value",0.957 (inactive)
same,normalized growth,[11],0.82 (active)
same,normalized growth,"S. cerevisiae deletion strains, locus YKL048C, strain ELM1, stronger effect = lower value",0.944 (inactive)
same,normalized growth,"S. cerevisiae deletion strains, locus YKL067W, strain YNK1, stronger effect = lower value",0.95 (inactive)
same,normalized growth,"S. cerevisiae deletion strains, locus YKL101W, strain HSL1, stronger effect = lower value",0.955 (inactive)
same,normalized growth,"S. cerevisiae deletion strains, locus YKL193C, strain SDS22, stronger effect = lower value",0.948 (inactive)
same,normalized growth,"S. cerevisiae deletion strains, locus YKL203C, strain TOR2, stronger effect = lower value",1 (inactive)
same,normalized growth,[12],0.172 (active)
same,normalized growth,[13],0.909 (active)
same,normalized growth,[14],0.0735 (active)
same,normalized growth,"S. cerevisiae deletion strains, locus YLR113W, strain HOG1, stronger effect = lower value",0.76 (active)
same,normalized growth,"S. cerevisiae deletion strains, locus YLR133W, strain CKI1, stronger effect = lower value",0.959 (inactive)
same,normalized growth,[15],0.111 (active)
same,normalized growth,"S. cerevisiae deletion strains, locus YLR403W, strain SFP1, stronger effect = lower value",0.967 (inactive)
same,normalized growth,"S. cerevisiae deletion strains, locus YML070W, strain DAK1, stronger effect = lower value",0.949 (inactive)
same,normalized growth,[16],0.493 (active)
same,normalized growth,"S. cerevisiae deletion strains, locus YMR001C, strain CDC5, stronger effect = lower value",0.946 (inactive)
same,normalized growth,"S. cerevisiae deletion strains, locus YMR205C, strain PFK2 (second series), stronger effect = lower value",0.965 (inactive)
same,normalized growth,[17],0.909 (active)
same,normalized growth,[18],0.853 (active)
same,normalized growth,"S. cerevisiae deletion strains, locus YMR277W, strain FCP1, stronger effect = lower value",0.957 (inactive)
same,normalized growth,[19],0.109 (active)
same,normalized growth,"S. cerevisiae deletion strains, locus YNL006W, strain LST8, stronger effect = lower value",0.959 (inactive)
same,normalized growth,"S. cerevisiae deletion strains, locus YNL020C, strain ARK1, stronger effect = lower value",0.948 (inactive)
same,normalized growth,[20],0.665 (active)
same,normalized growth,"S. cerevisiae deletion strains, locus YNL161W, strain CBK1, stronger effect = lower value",0.953 (inactive)
same,normalized growth,"S. cerevisiae deletion strains, locus YNL183C, strain NPR1, stronger effect = lower value",0.912 (inactive)
same,normalized growth,"S. cerevisiae deletion strains, locus YNL207W, strain RIO2, stronger effect = lower value",0.953 (inactive)
same,normalized growth,"S. cerevisiae deletion strains, locus YNL222W, strain SSU72, stronger effect = lower value",0.956 (inactive)
same,normalized growth,[21],0.0782 (active)
same,normalized growth,"S. cerevisiae deletion strains, locus YNL307C, strain MCK1 (second series), stronger effect = lower value",0.928 (inactive)
same,normalized growth,[22],0.925 (active)
same,normalized growth,[23],0.0728 (active)
same,normalized growth,[24],0.107 (active)
same,normalized growth,"S. cerevisiae deletion strains, locus YOL078W, strain AVO1, stronger effect = lower value",0.948 (inactive)
same,normalized growth,"S. cerevisiae deletion strains, locus YOL136C, strain PFK27, stronger effect = lower value",0.946 (inactive)
same,normalized growth,"S. cerevisiae deletion strains, locus YOR061W, strain CKA2, stronger effect = lower value",0.965 (inactive)
same,normalized growth,"S. cerevisiae deletion strains, locus YOR119C, strain RIO1, stronger effect = lower value",1.01 (inactive)
same,normalized growth,"S. cerevisiae deletion strains, locus YOR231W, strain MKK1, stronger effect = lower value",0.914 (inactive)
same,normalized growth,"S. cerevisiae deletion strains, locus YOR329C, strain SCD5, stronger effect = lower value",0.952 (inactive)
same,normalized growth,"S. cerevisiae deletion strains, locus YPL031C, strain PHO85, stronger effect = lower value",0.944 (inactive)
same,normalized growth,[25],0.618 (active)
same,normalized growth,"S. cerevisiae deletion strains, locus YPL153C, strain RAD53, stronger effect = lower value",0.954 (inactive)
same,normalized growth,"S. cerevisiae deletion strains, locus YPL204W, strain HRR25, stronger effect = lower value",0.943 (inactive)
same,normalized growth,"S. cerevisiae deletion strains, locus YPL209C, strain IPL1, stronger effect = lower value",0.953 (inactive)
same,normalized growth,[26],0.0682 (active)
same,normalized growth,"S. cerevisiae deletion strains, locus YPL256C, strain CLN2, stronger effect = lower value",0.825 (active)
same,normalized growth,"S. cerevisiae deletion strains, locus YPR025C, strain CCL1, stronger effect = lower value",0.943 (inactive)
same,normalized growth,"S. cerevisiae deletion strains, locus YPR106W, strain ISR1, stronger effect = lower value",0.951 (inactive)
same,normalized growth,"S. cerevisiae deletion strains, locus YPR111W, strain DBF20, stronger effect = lower value",0.931 (inactive)
same,normalized growth,[27],0.148 (active)
same,normalized growth,"S. cerevisiae deletion strains, strain NNK1, stronger effect = lower value",0.948 (inactive)
same,normalized growth,"S. cerevisiae deletion strains, strain TSCII, stronger effect = lower value",0.949 (inactive)
CCOC(=O)C1CCN(C(=S)Nc2ccccc2C(F)(F)F)CC1,normalized growth,[1],1 (inactive)
same,normalized growth,[2],1 (inactive)
same,normalized growth,[3],1.02 (inactive)
same,normalized growth,[4],1.01 (inactive)
same,normalized growth,[5],0.994 (inactive)
same,normalized growth,[6],0.998 (inactive)
same,normalized growth,[7],1.01 (inactive)
same,normalized growth,[8],0.99 (inactive)
same,normalized growth,[9],1.02 (inactive)
same,normalized growth,[10],1 (inactive)
same,normalized growth,[11],0.982 (inactive)
same,normalized growth,"S. cerevisiae deletion strains, locus YKL190W, strain CNB1, stronger effect = lower value",0.994 (inactive)
same,normalized growth,[12],0.866 (inactive)
same,normalized growth,[13],0.996 (inactive)
same,normalized growth,[14],0.983 (inactive)
same,normalized growth,[15],0.868 (inactive)
same,normalized growth,[16],1.08 (inactive)
same,normalized growth,[17],1 (inactive)
same,normalized growth,[18],1.01 (inactive)
same,normalized growth,[19],0.913 (inactive)
same,normalized growth,[20],1.01 (inactive)
same,normalized growth,[21],0.973 (inactive)
same,normalized growth,[22],1.01 (inactive)
same,normalized growth,[23],0.978 (inactive)
same,normalized growth,[24],1.04 (inactive)
same,normalized growth,[25],1.03 (inactive)
same,normalized growth,[26],1.01 (inactive)
same,normalized growth,[27],0.982 (inactive)
same,normalized growth,"S. cerevisiae strains, strain wild type, stronger effect = lower value",1.01 (inactive)
